Measurements taken from the OligoGym collection.

molecular target: ATP6V0A4; assay: pooled miR-30 sensor sort-seq; sequence = guide strand; details: shRNA
Further: reference of the scale not given here.

Sequence | sensor-assay potency score (higher = more potent)
TTCCTGTAACTCTCCTTCCAGT | -0.817
TTGTTCTGGAACTCAACCCAGT | -0.422
TTCTGCACCTTGATGAGCCAGG | -0.64
ATAGGCATCAACAATATTCTGG | -0.65
TAGTTAAACAGAAACATGTTGA | -0.563
TCTTTGAACTGAACCAATCCGA | 0.235
TTTTTCTAGAACAGTCTCCAGG | -0.591
TTTCGTCACAGGATCCTCCAGA | 0.303
ATCTTCTTGATTTTCTGCCTGA | -0.439
TTCTAGAACAGTCTCCAGGGTA | -0.117

molecular target: ATP7B; assay: as above; details: shRNA

Sequence | sensor-assay potency score (higher = more potent)
TAGAGTCCAAGACAAAGCCCAT | -1.12
TATCTTGTGCGCCATCTCCAGG | -1.02
TTTGTTGATGCCAACCTGGGTG | -0.00244
TTTCATCTCGTGGTCTGTCATA | -1.47
TCTCGTGGTCTGTCATAGCGTC | -0.487
TATAGCACTTGAGCTGCAGGGA | -0.435
TTGACATCTGAGCCTCTTCCAC | -1.39
TTTTTGGTCCTGATGAAACTGT | -0.518
TAGCACTTGAGCTGCAGGGATG | -1.64
TGACTCGCCTCTCACCTTCTAC | -1.09
TTATCTTGTGCGCCATCTCCAG | -0.947
ATAGCGTCACTGACATCGCTAG | -0.788
AAACATCACAGTCTTTATCTTG | -0.586
TTGTCAAACATCACAGTCTTTA | -0.992
AATGCTAGCCACCACATCCAGC | -0.992
TGTCCTGCTCAGCTTGTGGTGA | -0.618
TTGGGGTTCTTTGACATCTGAG | -0.597
AACATCACAGTCTTTATCTTGT | -0.258
TGTCTGTCCTTTCATCTCGTGG | -1.22
TCATCGTCTGCTGCAGCGCTGT | -1.45
TTCAGGAGCAGAGACCACTTGT | -0.382
TTCCTCTTTACAGTATTTGGTG | -0.123
TGACTGGACATATCCAGGGAGC | -1.47
TAGCTCTGGCTGTCTTCCGGTT | -1.3

molecular target: ATP8A2; assay: as above; details: shRNA

Sequence | sensor-assay potency score (higher = more potent)
TAATACATATCTGTGTCCCAGT | -0.374
TTAAAGTTCATGATATTGCATG | -0.75
TTGAGTATACTTCACAACCTCA | -0.741
TTGTGTTGAAGCCTTCGCCATT | -1.44
TTGTCTCCTGTCAACACCCATA | -1.33
TTGTATAAGATGATGAACGTCA | 2.4e-06
